# Assay results from the supplement of paper PMC6555819.
# System: RARg:RXRa (NR concentration 270 nM, RXRa partner concentration 90 nM)
# Experiment: PBM binding z-score (relative to random genomic background probes); higher = stronger binding; sequences stand for … in GC…GCGATTGACAGCGTAGAATGAAGG
# In short: (§1)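 Regression normalization was applied to scanned fluorescence from custom Agilent 4×180K protein-binding microarrays. Before scanning, arrays were incubated 1 h with ligand-free nuclear receptor dimers, and binding was detected with antibodies against each partner (one per run). Binding z-scores use the random background probes as reference.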
row,Sequence,PBM binding z-score
1,TAGACTAGGTCATTCAGGGGCCAGTATAGAAAGC,5.47
2,TGTGCTAGGTCAGTTGGTCAGCTAACGAGCTGCC,2.6
3,TTACCACGGTGAAGGTCGTTGATCCCTCTGTAGA,0.459
4,TTACCAAGGTGAGCTGAGGTCGTTCATCCAACTC,1.4
5,ATCGGAAGGTCGACGAGGTGAGTATACACCGTTT,2.32
6,CCAGACAGGTGAAAGGTAACTTAGTCTGGTACGC,1.23
7,AGTCAAAGTTCAGGGCGAGGTAACGTAAAGCACG,5.13
8,TCTGGTTGGTCACGGAGGTCACACACGACGGGTA,4.91
9,TTACCAAGGTTAAGGTCGTTGATCCCTCTGTAGA,2.63
10,CCTCGGAGGACAAGAGGAGGTCAGAGCTGCCAGA,2.87
11,GCTTACGGGTCAAAGGATATAGCATGAATAGAAT,4.62
12,CGTCCAAGGTAAAAGGTCAGTGAAGAGATGACGG,4.86
13,CGTCCAAGGTCAGGGTCAGTGAAAGAGACTCGAA,5.67
14,ATCTCTAGGTAAAGTTCGGTGAAAGATCGATAGA,0.582
15,CAAACTAGGTCGAGGTCAAAGTCGGTTTGTGCCA,5.24
16,CCTAACGGGTCACGAGGTTATAGCACGACGAGCG,5.84
17,CAAACTAGGTCACGAAAGGCCAAAGTCGAATGAC,5.29
18,CGTGCAAGGTCAATGCTAGGTCAGTGAAAGCATT,7.96
19,CCTACTGGGCCATTCAGAGGTCATTGAGCATATG,4.6
20,ATACCAAGGTGATGGTGAGGTCGTTGATACTAAC,1.84

row,Sequence,PBM binding z-score
1,CCTTACGGGTCACGAGGTTACAGCACGACGAGCG,6.15
2,GATACAGGGTCAGCTAGAGGCCAGAGTATGGAAA,6.67
3,TGAATGAGGTTAAAGATCAGGGACCGTGGCGTCG,2.38
4,CAAACTTGGTCACGAAAGGTCAAAGTCGAATGAC,6.15
5,GGAACGAGGGCAAAGTTGATTGCATCTGTCGACG,1.89
6,CCTCGGAGGACAGAAGGTCAGAGCGGTCCGCTTT,3.59
7,CAGCCTCGGTCAGGGCCAGTATAGGAGGAACGTT,0.85
8,TCGAGTAGGTTAGTCGAGGCATTCAGCCAACATA,-0.298
9,CGTCCAATGTCATAGGAGGTCAGTGAAGACAGAT,3
10,GCTGCTTGGTCAGGTTGGTCAGCTAACGGGTACG,-0.088
11,GCAGACAGGTGAAGCGCAGGTAACTCAGGGTGGC,0.302
12,GCTAGCAGGCCATTTGGGTCCCTCAATGACGGGC,-0.417
13,ATCTCTAGGTTACCAAGTTCAGTGAATGCCGAAC,1.88
14,CGTCCAAGGTCAATGCTAAGTCAGTGAAAGCATT,5.54
15,ATCGAAAGGTCTAGGTGAGTATAGAGAAAGGGAA,1.23
16,CATACAGGGTCAGCTTGGCCAGAGTAGGGACGGC,4.12
17,CCTACTGGGCTACGAAAGGTCATTGATTCAGTGA,4.54
18,ATATGTAGGTTGCATCCGGGTCATTCAGGCTATG,2.04
19,TAGCCTAGGTCATTCAAGGGCCAGTATAGAAAGC,5.84
20,AGAATGAGGATACCAAAGATCAGGGAAACGCTTG,0.287

# System: RARg homodimer (NR concentration 270 nM)
# Experiment: as above
# In short: as §1
row,Sequence,PBM binding z-score
1,TAGACTAGGTCATTCAGGGGCCAGTATAGAAAGC,4.47
2,TGTGCTAGGTCAGTTGGTCAGCTAACGAGCTGCC,3.48
3,TTACCACGGTGAAGGTCGTTGATCCCTCTGTAGA,0.382
4,TTACCAAGGTGAGCTGAGGTCGTTCATCCAACTC,0.963
5,ATCGGAAGGTCGACGAGGTGAGTATACACCGTTT,2.65
6,CCAGACAGGTGAAAGGTAACTTAGTCTGGTACGC,0.78
7,AGTCAAAGTTCAGGGCGAGGTAACGTAAAGCACG,4.99
8,TCTGGTTGGTCACGGAGGTCACACACGACGGGTA,5.28
9,TTACCAAGGTTAAGGTCGTTGATCCCTCTGTAGA,2.31
10,CCTCGGAGGACAAGAGGAGGTCAGAGCTGCCAGA,2.83
11,GCTTACGGGTCAAAGGATATAGCATGAATAGAAT,3.96
12,CGTCCAAGGTAAAAGGTCAGTGAAGAGATGACGG,5.11
13,CGTCCAAGGTCAGGGTCAGTGAAAGAGACTCGAA,6.48
14,ATCTCTAGGTAAAGTTCGGTGAAAGATCGATAGA,0.694
15,CAAACTAGGTCGAGGTCAAAGTCGGTTTGTGCCA,4.79
16,CCTAACGGGTCACGAGGTTATAGCACGACGAGCG,4.93
17,CAAACTAGGTCACGAAAGGCCAAAGTCGAATGAC,5.81
18,CGTGCAAGGTCAATGCTAGGTCAGTGAAAGCATT,7.27
19,CCTACTGGGCCATTCAGAGGTCATTGAGCATATG,3.1
20,ATACCAAGGTGATGGTGAGGTCGTTGATACTAAC,0.644

row,Sequence,PBM binding z-score
1,CCTTACGGGTCACGAGGTTACAGCACGACGAGCG,5.42
2,GATACAGGGTCAGCTAGAGGCCAGAGTATGGAAA,4.67
3,TGAATGAGGTTAAAGATCAGGGACCGTGGCGTCG,0.948
4,CAAACTTGGTCACGAAAGGTCAAAGTCGAATGAC,6.2
5,GGAACGAGGGCAAAGTTGATTGCATCTGTCGACG,1.34
6,CCTCGGAGGACAGAAGGTCAGAGCGGTCCGCTTT,3.6
7,CAGCCTCGGTCAGGGCCAGTATAGGAGGAACGTT,1.86
8,TCGAGTAGGTTAGTCGAGGCATTCAGCCAACATA,-0.249
9,CGTCCAATGTCATAGGAGGTCAGTGAAGACAGAT,3.4
10,GCTGCTTGGTCAGGTTGGTCAGCTAACGGGTACG,0.0673
11,GCAGACAGGTGAAGCGCAGGTAACTCAGGGTGGC,0.0246
12,GCTAGCAGGCCATTTGGGTCCCTCAATGACGGGC,-0.379
13,ATCTCTAGGTTACCAAGTTCAGTGAATGCCGAAC,1.79
14,CGTCCAAGGTCAATGCTAAGTCAGTGAAAGCATT,6.06
15,ATCGAAAGGTCTAGGTGAGTATAGAGAAAGGGAA,1.3
16,CATACAGGGTCAGCTTGGCCAGAGTAGGGACGGC,4.29
17,CCTACTGGGCTACGAAAGGTCATTGATTCAGTGA,4.54
18,ATATGTAGGTTGCATCCGGGTCATTCAGGCTATG,1.12
19,TAGCCTAGGTCATTCAAGGGCCAGTATAGAAAGC,4.64
20,AGAATGAGGATACCAAAGATCAGGGAAACGCTTG,0.437
